Test [1] can be described thus: qHTS assay to identify small molecule antagonists of the retinoid acid receptor (RAR) signaling pathway - cell viability counter screen (AID 1159551). Note: nearly all actives have a fitted effect of over 35% in size. Note: potency is the fitted concentration of half-maximal effect. A digest of the protocol: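 C3RL4 cells were seeded overnight at 37 C, then treated with compounds plus 1 uM (final) retinol for 6 h at 37 C. Viability was read as ATP by CellTiter-Glo luminescence after 30 min at room temperature.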

A short description of test [2]: qHTS assay to identify small molecule antagonists of the retinoic acid receptor (RAR) signaling pathway (AID 1159552; note: nearly all actives have a fitted effect of over 50% in size; note: potency is the fitted concentration of half-maximal effect). A digest of the protocol: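 Cells of the C3RL4 line were seeded, incubated overnight, then dosed with compounds in DMSO followed immediately by retinol (1 uM final). Six hours later luciferase detection reagent went in; signal was measured after 30 min at RT.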

Test [3] is described as follows: qHTS assay to identify small molecule antagonists of the estrogen related receptor (ERR) signaling pathway - cell viability counter screen (AID 1224818).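 Note: series mostly up to about 46 µM; viability measured after 17.5 h of compound exposure.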 A digest of the protocol:
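ERR reporter cells plated 6 h at 37 C/5% CO2, then compounds in DMSO pin-transferred and incubated 17.5 h at 37 C. Viability read as CellTiter-Fluor fluorescence after 30 min at 37 C.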

A short description of test [4]: qHTS assay to identify small molecule agonists of the estrogen related receptor (ERR) signaling pathway (AID 1224820). A digest of the protocol: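 ERR reporter cells (NTP line) plated 2,000/well, incubated 6 h at 37 C/5% CO2, then pinned with compounds in DMSO and held 18 h at 37 C. One-Glo added; luminescence read after 30 min at room temperature.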
In test [5] the test system is estrogen-related receptor alpha (ERRalpha) with PGC-1alpha coactivator, human. Put plainly: qHTS assay to identify small molecule antagonists of the estrogen related receptor signaling pathway with the pleiotropic PPARgamma coactivator (PGC) (AID 1224821; calls by dose curve;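 note: series mostly up to about 46 µM; lower luminescence signal means antagonism of PGC/ERR signalling; nearly all actives have a fitted effect of over 50% in size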). A digest of the protocol:
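Cells engineered for PGC/ERR signalling (line from NTP) were plated 6 h at 37 C/5% CO2, then exposed to DMSO-dissolved compound for 18 h at 37 C. Luciferase activity was read by One-Glo luminescence after 30 min at room temperature.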

Test [6] is described as follows: qHTS assay to identify small molecule agonists of the estrogen related receptor signaling pathway with the pleiotropic PPARgamma coactivator (PGC) (AID 1224823). A digest of the protocol:
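PGC/ERR reporter cells were seeded, rested 6 h at 37 C/5% CO2, then exposed to compounds in DMSO by pin transfer for 18 h at 37 C. Luciferase activity was read as luminescence after One-Glo reagent and 30 min at room temperature.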

Test [7] is described as follows: qHTS assay to identify small molecule agonists of the constitutive androstane receptor (CAR) signaling pathway - cell viability counter screen (AID 1224836). Note: nearly all actives have a fitted effect of over 45% in size. Note: potency is the fitted concentration of half-maximal effect. A digest of the protocol: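 HepG2-CYP2B6-hCAR, 2500 cells/well, 4 h pre-incubation; cpd 15 conc + PK11195 0.75 uM final; 23 h, 37 C/5% CO2; CellTiter-Fluor, fluorescence.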
Test [8] is described as follows: qHTS assay to identify small molecule antagonists of the constitutive androstane receptor (CAR) signaling pathway - cell viability counter screen (AID 1224837). Note: nearly all actives have a fitted effect of over 45% in size. Note: potency is the fitted concentration of half-maximal effect. A digest of the protocol: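 HepG2 cells stably expressing hCAR and a CYP2B6-2.2kb reporter were plated and pre-incubated 4 hr at 37 C/5% CO2, then given compounds at 15 concentrations plus 50 nM CITCO (final). After 23 hr, viability was read by CellTiter-Fluor fluorescence.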

For test [9], the target named is Nuclear receptor subfamily 1 group I member 3 (Homo sapiens) (UniProt Q14994). The experiment in a line: qHTS assay to identify small molecule antagonists of the constitutive androstane receptor (CAR) signaling pathway (AID 1224838). Note: nearly all actives have a fitted effect of over 40% in size. Note: potency is the fitted concentration of half-maximal effect. A digest of the protocol: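 HepG2 cells stably co-transfected with hCAR and a CYP2B6-2.2kb luciferase reporter were seeded 4 h before compound addition at 15 concentrations. Cells were stimulated with 50 nM CITCO (final) for 24 h at 37 C; luciferase luminescence was then read.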
Sequence of Nuclear receptor subfamily 1 group I member 3 (Homo sapiens) (Q14994 whole entry, looked up): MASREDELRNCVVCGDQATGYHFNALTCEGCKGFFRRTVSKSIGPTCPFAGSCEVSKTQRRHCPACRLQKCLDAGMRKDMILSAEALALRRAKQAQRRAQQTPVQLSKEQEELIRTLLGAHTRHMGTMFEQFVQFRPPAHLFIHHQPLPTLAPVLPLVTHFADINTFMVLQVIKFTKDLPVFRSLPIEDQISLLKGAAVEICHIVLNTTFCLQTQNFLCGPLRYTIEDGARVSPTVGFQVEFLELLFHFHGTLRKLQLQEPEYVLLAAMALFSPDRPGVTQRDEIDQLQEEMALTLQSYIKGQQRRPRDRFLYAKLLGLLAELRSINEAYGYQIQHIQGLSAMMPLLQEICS

The target is the same in test [10]. Put plainly: qHTS assay to identify small molecule agonists of the constitutive androstane receptor (CAR) signaling pathway (AID 1224839). For activation: series mostly up to about 92 µM. Note: nearly all actives have a fitted effect of over 15% in size. Note: potency is the fitted concentration of half-maximal effect. A digest of the protocol:
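HepG2-CYP2B6-hCAR cells, 2500/well, 4 h pre-incubation; compounds 15 conc.; PK11195 0.75 uM final; 24 h, 37 C/5% CO2; ONE-Glo luciferase read.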

Test [11] can be described thus: qHTS assay to identify small molecule antagonists of the estrogen related receptor signaling pathway with the pleiotropic PPARgamma coactivator (PGC) from Tox21 10K library - cell viability counter screen (AID 1224840; active = well fitted cell-killing curve with a large enough effect in the repeat runs, not every such curve was filed as active; note: nearly all actives have a fitted effect of over 40% in size; note: potency is the fitted concentration of half-maximal effect). A digest of the protocol:
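PGC/ERR cells were seeded at 2,000 cells/well and left 6 hours at 37 C/5% CO2 before pin-tool addition of compounds in DMSO. After 17.5 hours at 37 C, CellTiter-Fluor was added and fluorescence read 30 minutes later.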

Test [12] can be described thus: qHTS assay to identify small molecule agonists of the estrogen related receptor signaling pathway with the pleiotropic PPARgamma coactivator (PGC) from Tox21 10K library (AID 1224842). Note: nearly all actives have a fitted effect of over 15% in size. A digest of the protocol: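 PGC/ERR reporter cell line, 2,000 cells per well, incubated 6 h at 37 C before 23 nL compound in DMSO was added. After 18 h at 37 C, One-Glo luminescence read following 30 min at room temperature.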

The target of test [13] is Thyrotropin receptor (Homo sapiens) (UniProt P16473). Put plainly: qHTS assay to identify small molecule agonists of the thyroid stimulating hormone receptor (TSHR) signaling pathway (AID 1224843; calls by dose curve; note: nearly all actives have a fitted effect of over 45% in size; note: potency is the fitted concentration of half-maximal effect). A digest of the protocol:
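Steps: seed 800 TSHR-HEK293 cells per well; add test compound and hold 30 min at ambient temperature; dispense cAMP-d2 then anti-cAMP cryptate; incubate 1 h at ambient; measure fluorescence intensity.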

The nature of test [14]: qHTS assay to identify small molecule agonists of the hypoxia (HIF-1) signaling pathway - cell viability counter screen (AID 1224844; calls by dose curve; note: nearly all actives have a fitted effect of over 50% in size; note: potency is the fitted concentration of half-maximal effect). A digest of the protocol:
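HRE-bla ME-180 cells in medium with 0.5% dialyzed FBS were preincubated 5 hrs at 37C, exposed to compounds for 17 hrs, then viability was read as CellTiter-Glo luminescence after 30 min at room temperature, in the reporter wells.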

Test [15] can be described thus: qHTS assay to identify small molecule agonists of the retinoic acid receptor (RAR) signaling pathway (AID 1159553). A digest of the protocol: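 C3RL4 cells carrying a RARE luciferase reporter were plated overnight at 37 C, then exposed to compounds in DMSO for 6 hr at 37 C and 5% CO2. Luminescence was read 30 min after luciferase reagent addition at room temperature.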

Test [16] is described as follows: qHTS assay to identify small molecule antagonists of the estrogen related receptor (ERR) signaling pathway from Tox21 library - cell viability counter screen (AID 1224834). Note: nearly all actives have a fitted effect of over 30% in size. Note: potency is the fitted concentration of half-maximal effect. A digest of the protocol:
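ERR reporter cells were plated 6 h before compound addition, then exposed to test compounds in DMSO for 17.5 h at 37 C. Viability was read as CellTiter-Fluor fluorescence after a 30-minute incubation at 37 C.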

Test [17] can be described thus: qHTS assay to identify small molecule agonists of H2AX (AID 1224845; active = well fitted activation curve with a large enough effect in the signal ratio in the repeat runs, not every such curve was filed as active; the % refers to the signal ratio; note: potency is the fitted concentration of half-maximal effect). A digest of the protocol: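 Wild-type CHO-K1 cells, plated overnight, exposed 3hr at 37C to 15 concentrations (0.76% DMSO final). Lysed, then HTRF anti-pH2AX (S139) cryptate and anti-H2AX-d2 antibodies, 24 hr room temperature; 665/620 nm emission read.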
The target of test [18] is Luciferin 4-monooxygenase (Photinus pyralis) (UniProt P08659). Put plainly: qHTS assay to identify small molecule inhibitors of firefly luciferase (AID 1224835). Note: nearly all actives have a fitted effect of over 25% in size. Note: potency is the fitted concentration of half-maximal effect. A digest of the protocol:
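Biochemical qHTS: compounds run as interplate titrations against purified firefly enzyme, with D-luciferin and ATP each at its KM concentration. Light output recorded by CCD imaging.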

Test [19] can be described thus: qHTS assay to identify small molecule antagonists of the estrogen related receptor signaling pathway with the pleiotropic PPARgamma coactivator (PGC) from Tox21 10K library (AID 1224841; call rule not given here; note: potency is the fitted concentration of half-maximal effect; actives are mostly falling curves and most rising ones were filed inactive; nearly all actives have a fitted effect of over 50% in size). A digest of the protocol: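 PGC/ERR reporter cells were seeded at 2,000 cells/well and held 6 hours at 37 C/5% CO2 before pin-tool addition of compounds in DMSO. After 18 hours at 37 C, One-Glo was added and luminescence read after 30 minutes at room temperature.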

Inconclusive results are not listed. The source made the active and inactive calls. Unless noted, calls come from the whole dose curve; as a rule, active = well fitted curve in the direction sought with a large enough effect in the repeat runs; inconclusive = weak or mixed curves; inactive = no such curve, though single readings can be large; an effect the other way counts as inactive or inconclusive.

Sequence of Thyrotropin receptor (Homo sapiens) (P16473 whole entry, looked up): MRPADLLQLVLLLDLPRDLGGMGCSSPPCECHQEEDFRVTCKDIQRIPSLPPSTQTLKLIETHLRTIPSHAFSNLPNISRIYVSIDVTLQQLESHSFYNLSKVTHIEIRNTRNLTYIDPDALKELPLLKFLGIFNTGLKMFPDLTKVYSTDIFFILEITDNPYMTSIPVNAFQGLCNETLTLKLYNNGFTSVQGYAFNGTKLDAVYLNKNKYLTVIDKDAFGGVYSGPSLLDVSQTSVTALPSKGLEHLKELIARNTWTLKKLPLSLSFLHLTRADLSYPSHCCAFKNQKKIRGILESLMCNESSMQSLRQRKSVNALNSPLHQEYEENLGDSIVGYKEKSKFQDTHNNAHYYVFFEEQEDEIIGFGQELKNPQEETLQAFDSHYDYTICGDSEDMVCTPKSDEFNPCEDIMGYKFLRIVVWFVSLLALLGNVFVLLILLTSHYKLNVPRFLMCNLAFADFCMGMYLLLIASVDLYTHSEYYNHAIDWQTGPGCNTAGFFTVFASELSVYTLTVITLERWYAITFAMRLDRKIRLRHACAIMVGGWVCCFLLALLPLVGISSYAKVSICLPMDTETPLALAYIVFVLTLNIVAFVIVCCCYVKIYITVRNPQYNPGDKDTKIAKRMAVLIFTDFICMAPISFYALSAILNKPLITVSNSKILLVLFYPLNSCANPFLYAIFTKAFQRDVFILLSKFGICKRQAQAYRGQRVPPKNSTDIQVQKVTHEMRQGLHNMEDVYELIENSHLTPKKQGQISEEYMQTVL
Sequence of Luciferin 4-monooxygenase (Photinus pyralis) (P08659 whole entry, looked up): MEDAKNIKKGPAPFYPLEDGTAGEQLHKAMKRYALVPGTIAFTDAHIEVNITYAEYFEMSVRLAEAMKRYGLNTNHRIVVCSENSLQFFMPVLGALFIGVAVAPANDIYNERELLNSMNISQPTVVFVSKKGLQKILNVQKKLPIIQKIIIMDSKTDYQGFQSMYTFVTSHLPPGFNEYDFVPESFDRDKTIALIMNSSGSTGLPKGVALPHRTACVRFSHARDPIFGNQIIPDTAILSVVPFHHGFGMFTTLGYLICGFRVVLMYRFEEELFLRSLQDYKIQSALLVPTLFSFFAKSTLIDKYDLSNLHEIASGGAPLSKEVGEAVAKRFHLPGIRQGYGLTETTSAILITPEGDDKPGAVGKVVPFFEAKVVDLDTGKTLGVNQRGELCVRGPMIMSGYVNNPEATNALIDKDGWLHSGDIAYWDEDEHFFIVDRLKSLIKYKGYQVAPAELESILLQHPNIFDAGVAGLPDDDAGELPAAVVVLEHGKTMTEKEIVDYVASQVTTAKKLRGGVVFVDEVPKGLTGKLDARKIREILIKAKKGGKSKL

On to `Nc1ccc(Sc2ccc(N)cc2)cc1`, for which the Potency result in test [1], in test [2], in [5], in test [7], in test [8] and in test [9] was “inactive” each time. Moreover, the Potency result in test [11], in [12], in [13] and in test [14] was “inactive” throughout. Further, the outcome in test [3], in [4] and in [6] was inactive. Moreover, in [10], the Potency was 34.4 µM (active).
Regarding `COP(=S)(OC)Oc1cc(Cl)c(Br)cc1Cl`, the Potency entry in [1], in test [2], in [15], in test [16], in test [7] and in test [8] was “inactive” each time. The Potency entry in [9], in test [11], in test [13], in [14] and in test [17] was “inactive” each time. Also, in test [10], the Potency is 54.5 µM (active).
As for `N#C/C=C/C#N`, the Potency entry in test [1], in test [2], in [15], in [7], in test [8] and in test [9] was “inactive” each time. Further, the Potency entry in test [11] and in test [13] was “inactive” each time. For the same compound, in test [10], the Potency is 64 µM (active).
Regarding `CCCN(CCC)c1c([N+](=O)[O-])cc(S(N)(=O)=O)cc1[N+](=O)[O-]`, the Potency was 58.1 µM (active) in test [1]; 48.6 µM (active) in [2]; 46.2 µM (active) in test [16]; 65.2 µM (active) in [7]; 65.2 µM (active) in test [8]; 16.4 µM (active) in test [10]. For the same compound, the Potency in test [11] is 36.7 µM (active); in test [19] it was 65.2 µM (active); in test [13] it was 5.18 µM (active); in test [14], 37 µM (active); in test [17] it was 101 µM (active). The result in test [4] and in test [6] was inactive. For the same compound, the Potency result in test [18] and in test [12] was “inactive” in each case.
Regarding `Clc1ccc(C(Cl)(Cl)Cl)c(Cl)c1`, the Potency entry in [1], in test [2], in test [15], in test [18], in test [7] and in [9] was “inactive” in each case. Further, the Potency entry in test [10], in [11], in test [12], in test [13] and in test [17] was “inactive” each time.
Regarding `O=[N+]([O-])c1ccc2ccc3cccc4ccc1c2c34`, the Potency result in test [1], in test [2], in test [15], in [18], in test [7] and in test [8] was “inactive” in each case. Moreover, the Potency result in test [10] and in test [11] was “inactive” each time. Moreover, the Potency was 4.85 µM (active) in test [9] and 34.7 µM (active) in test [14].
Take `BrC(Br)C(Br)(Br)Br`: the Potency result in test [1], in test [15], in [7], in test [8], in test [10] and in [11] was “inactive” each time. For the same compound, the Potency was 30.8 µM (active) in [2] and 22.6 µM (active) in test [18].

Source of the values: PubChem BioAssay (Tox21).
